The text below walks through data of PubChem BioAssay AID652068 (The Scripps Research Institute Molecular Screening Center, 2013).

Out of some 4,300 compounds screened, about 4,000 (93%) were called active. The set was probably picked from earlier hits. The list is a sample of the results. A number with no mark means an inactive call.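 The calls were made as follows: active = inhibition above its plate's cutoff, the mean test-well inhibition plus 3 SD (cut at about 4.8% in these data); inactive = the rest.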

A short description of the experiment: DNA CAG/GTC dye complex inhibitors – biochemical, fluorescence, TO-PRO-1 dye, d(CAG) DNA oligo, counter-screen for rCAG RNA repeat binder project (AID 652068).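 Also: 0% = DNA dye mix with DMSO and 100% = 100 µM mitoxantrone; hits displace the dye from DNA and so lower well fluorescence.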 Particulars: d(CAG) DNA oligo TO-PRO-1 dye displacement, at 3 µM, hits give high values. A general note: A counterscreen serves to expose hits that act by an unwanted route or on another target.
What is called inhibition is the share of the control response that was lost under treatment. With `Cc1cc(C)cc(Oc2c(C(F)(F)F)oc3cc(OCC(=O)O)ccc3c2=O)c1`, the inhibition was 4.02%.

Regarding `COc1cccc(-c2coc3cc4oc(=O)c(CC(=O)O)c(C)c4cc23)c1`, the inhibition was 11.6% (active).

Take `O=C(O)c1ccc(N/N=C/c2cn(-c3ccccc3)nc2-c2cccs2)cc1`: the inhibition is 23% (active).

`CCn1cc(C(=O)NCC2COc3ccccc3O2)c2cc(OC)c(OC)cc2c1=O` (stereo unspecified): the inhibition was 0.88%.

On to `Clc1ccccc1CSc1nnc(-c2ccco2)c(-c2ccco2)n1`, for which the inhibition was 30% (active).

Take `O=[N+]([O-])c1cc(Cl)cc(/C=N/NC(=S)Nc2cc(S(=O)(=O)N3CCOCC3)ccc2Cl)c1O`: the inhibition was 84.8% (active).

For `CC(=O)Nc1ccc(S(=O)(=O)N(CCc2ccccc2)CC(=O)N/N=C/c2ccc(C(=O)O)cc2)cc1`, the inhibition was 5.27% (active).

On to `C=CCSc1nsc(NC(=O)Nc2cccc(C(C)=O)c2)n1`, for which the inhibition was 16.3% (active).

As to `Cc1ccc(NC(=O)Nc2nnc(-c3ccncc3)s2)cc1`, the inhibition was 13.7% (active).

Regarding `O=C(O)c1ccc(NC(=O)c2cn(-c3ccccc3)nc2-c2ccc(Cl)cc2)cc1`, the inhibition was 23.2% (active).

Regarding `NS(=O)(=O)c1ccc(N=Nc2c(O)[nH]c3ccc(Br)cc23)cc1`, the inhibition is 9.96% (active).

On to `Cc1ccccc1S(=O)(=O)N1[C@@H](c2cccc(Cl)c2)C(C(=O)O)=CC[C@H]1c1ccc(Cl)cc1`, for which the inhibition is 53.5% (active).

Turning to `CO/N=C(\C(=O)N[C@@H]1C(=O)N2C(C(=O)O)=C(COC(C)=O)CS[C@H]12)c1csc(N)n1` (stereo in doubt), the inhibition is 17.5% (active).

Take `O=c1oc(-c2ccccc2NS(=O)(=O)c2ccc(Cl)cc2)nc2ccccc12`: the inhibition is 8.49% (active).

Consider `Cc1ccc(C)c(Cn2nnc3c(=O)[nH]c(C(=O)Nc4ccc(F)cc4)nc32)c1`, for which the inhibition was 11.1% (active).

As to `Oc1c(Cl)cc(Cl)c(Cl)c1Cc1c(O)c(Cl)cc(Cl)c1Cl`, the inhibition was 76.5% (active).

For the compound `O=C(CCc1ccccc1Cl)Nc1ccc(S(=O)(=O)Nc2nccs2)cc1`, the inhibition was 10.9% (active).

Consider `COc1ccc(S(=O)(=O)NCCc2c[nH]c3ccccc23)cc1OC`, for which the inhibition is 0.56%.

For `COc1cc(OC)c(S(=O)(=O)Nc2ccccc2C(=O)O)cc1S(=O)(=O)Nc1ccccc1C(=O)O`, the inhibition was 6.92% (active).

As for `O=C(O)c1ccc2c(c1)C(=O)N(c1ccc(/C=C/C(=O)c3ccccc3)cc1)C2=O`, the inhibition is 23.6% (active).

In the case of `COc1ccc(C(=O)/C=C/c2ccc(-c3ccccc3)cc2)cc1CSCC(=O)O`, the inhibition was 50.7% (active).

`Cc1cc(C(=O)N/N=C/c2ccc(O)c([N+](=O)[O-])c2)c(C)n1-c1ccc(F)cc1`: the inhibition was 14.8% (active).

Take `Cc1ccc(Nc2nc(-c3ccc(O)cc3O)cs2)nc1`: the inhibition was 13% (active).

Consider `C=CCNc1nc(N)c(C(=C(C#N)C#N)c2ccccc2)s1`, for which the inhibition is 9.76% (active).

Regarding `Nc1[nH]c(=S)nc2nc(-c3ccccc3)c(-c3ccccc3)nc12`, the inhibition was 13.8% (active).

Consider `O=C(Nc1nnc(-c2ccccc2)o1)c1cc(-c2cccs2)nc2ccccc12`, for which the inhibition was 28.7% (active).
